Source: the supplement of paper PMC11732987, “Enantioselective OTUD7B fragment discovery through chemoproteomics screening and high-throughput optimisation” (Communications Chemistry, 2025)

Assays:
Assay in all cases: log2 ratio of Biotin-Ahx-Ub-VS probe labelling (fragment/DMSO); higher = less target engagement (more negative = stronger competition), active = hit call of the paper (q ≤ 0.05, log2 ratio ≤ -1)
Conditions in all cases: compound concentration: 200 uM; treatment time: 3 h
USP19 = molecular target: T1, USP19 (UniProt O94966)
T1 sequence (whole entry): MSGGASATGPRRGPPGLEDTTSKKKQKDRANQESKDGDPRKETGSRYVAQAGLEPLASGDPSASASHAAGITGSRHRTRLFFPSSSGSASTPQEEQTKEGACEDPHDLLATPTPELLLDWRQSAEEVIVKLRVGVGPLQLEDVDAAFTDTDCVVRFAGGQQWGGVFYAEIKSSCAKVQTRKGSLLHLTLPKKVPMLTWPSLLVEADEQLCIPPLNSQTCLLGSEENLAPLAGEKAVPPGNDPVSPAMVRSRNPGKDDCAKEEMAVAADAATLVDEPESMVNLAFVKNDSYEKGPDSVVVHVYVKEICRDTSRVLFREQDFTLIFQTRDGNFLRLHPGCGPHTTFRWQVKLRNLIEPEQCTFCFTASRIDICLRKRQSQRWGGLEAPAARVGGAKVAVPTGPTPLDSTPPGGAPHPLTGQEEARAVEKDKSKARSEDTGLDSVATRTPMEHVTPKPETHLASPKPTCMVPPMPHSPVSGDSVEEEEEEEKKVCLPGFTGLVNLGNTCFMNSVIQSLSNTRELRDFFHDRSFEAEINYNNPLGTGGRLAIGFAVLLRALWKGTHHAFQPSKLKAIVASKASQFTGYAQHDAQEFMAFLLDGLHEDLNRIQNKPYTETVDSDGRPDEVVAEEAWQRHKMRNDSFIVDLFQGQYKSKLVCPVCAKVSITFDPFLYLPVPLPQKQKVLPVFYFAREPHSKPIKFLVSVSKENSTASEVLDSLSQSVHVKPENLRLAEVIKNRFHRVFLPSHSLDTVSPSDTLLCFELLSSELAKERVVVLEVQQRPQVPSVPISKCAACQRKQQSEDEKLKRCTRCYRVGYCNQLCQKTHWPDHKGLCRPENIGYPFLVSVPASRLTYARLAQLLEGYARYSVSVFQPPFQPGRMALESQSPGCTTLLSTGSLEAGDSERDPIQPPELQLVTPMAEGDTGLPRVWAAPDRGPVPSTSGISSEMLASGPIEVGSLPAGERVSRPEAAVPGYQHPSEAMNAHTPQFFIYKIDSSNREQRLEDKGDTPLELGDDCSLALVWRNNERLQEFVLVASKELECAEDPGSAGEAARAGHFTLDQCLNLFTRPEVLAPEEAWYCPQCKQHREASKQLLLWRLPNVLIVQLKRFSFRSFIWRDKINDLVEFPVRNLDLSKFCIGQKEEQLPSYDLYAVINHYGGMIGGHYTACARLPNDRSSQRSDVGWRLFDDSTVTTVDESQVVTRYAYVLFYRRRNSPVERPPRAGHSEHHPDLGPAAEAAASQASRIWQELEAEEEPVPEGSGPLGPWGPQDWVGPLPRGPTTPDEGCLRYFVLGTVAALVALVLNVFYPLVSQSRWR
Outline: (§1)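 Labelling with Biotin-Ahx-Ub-VS (0.5 µM final, 1 h) followed a 3 h triplicate treatment of HEK293T lysate (495 µg per sample, Tris/CHAPS/IGEPAL buffer with protease inhibitors) with fragment at 200 µM or vehicle. Labelled DUBs were NeutrAvidin-enriched, digested with LysC and trypsin, and run by diaPASEF LC-MS/MS. The values, average log2 fragment/vehicle ratios by unpaired t-test, come from global-median-normalised Spectronaut label-free quantities. Proteins with ≥2 unique peptides were used.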

USP22 = molecular target: T2, USP22 (UniProt Q9UPT9)
T2 sequence (whole entry): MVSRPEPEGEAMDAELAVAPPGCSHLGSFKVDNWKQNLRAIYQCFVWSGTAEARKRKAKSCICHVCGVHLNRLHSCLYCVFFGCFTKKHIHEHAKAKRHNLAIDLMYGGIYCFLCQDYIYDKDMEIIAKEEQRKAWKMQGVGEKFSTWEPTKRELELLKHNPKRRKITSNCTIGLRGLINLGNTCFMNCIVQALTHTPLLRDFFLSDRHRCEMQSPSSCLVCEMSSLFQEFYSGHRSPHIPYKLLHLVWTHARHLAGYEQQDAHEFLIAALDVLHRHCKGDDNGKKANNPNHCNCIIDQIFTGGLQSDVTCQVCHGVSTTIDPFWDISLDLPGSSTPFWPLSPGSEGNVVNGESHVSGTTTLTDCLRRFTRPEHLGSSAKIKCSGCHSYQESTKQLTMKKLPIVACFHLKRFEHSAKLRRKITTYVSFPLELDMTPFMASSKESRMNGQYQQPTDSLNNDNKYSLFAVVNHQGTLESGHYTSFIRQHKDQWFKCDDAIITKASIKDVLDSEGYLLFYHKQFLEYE
Outline: as §1

USP24 = USP24 (UniProt Q9UPU5)
Outline: as §1

USP25 = molecular target: T3, USP25 (UniProt Q9UHP3)
T3 sequence (whole entry): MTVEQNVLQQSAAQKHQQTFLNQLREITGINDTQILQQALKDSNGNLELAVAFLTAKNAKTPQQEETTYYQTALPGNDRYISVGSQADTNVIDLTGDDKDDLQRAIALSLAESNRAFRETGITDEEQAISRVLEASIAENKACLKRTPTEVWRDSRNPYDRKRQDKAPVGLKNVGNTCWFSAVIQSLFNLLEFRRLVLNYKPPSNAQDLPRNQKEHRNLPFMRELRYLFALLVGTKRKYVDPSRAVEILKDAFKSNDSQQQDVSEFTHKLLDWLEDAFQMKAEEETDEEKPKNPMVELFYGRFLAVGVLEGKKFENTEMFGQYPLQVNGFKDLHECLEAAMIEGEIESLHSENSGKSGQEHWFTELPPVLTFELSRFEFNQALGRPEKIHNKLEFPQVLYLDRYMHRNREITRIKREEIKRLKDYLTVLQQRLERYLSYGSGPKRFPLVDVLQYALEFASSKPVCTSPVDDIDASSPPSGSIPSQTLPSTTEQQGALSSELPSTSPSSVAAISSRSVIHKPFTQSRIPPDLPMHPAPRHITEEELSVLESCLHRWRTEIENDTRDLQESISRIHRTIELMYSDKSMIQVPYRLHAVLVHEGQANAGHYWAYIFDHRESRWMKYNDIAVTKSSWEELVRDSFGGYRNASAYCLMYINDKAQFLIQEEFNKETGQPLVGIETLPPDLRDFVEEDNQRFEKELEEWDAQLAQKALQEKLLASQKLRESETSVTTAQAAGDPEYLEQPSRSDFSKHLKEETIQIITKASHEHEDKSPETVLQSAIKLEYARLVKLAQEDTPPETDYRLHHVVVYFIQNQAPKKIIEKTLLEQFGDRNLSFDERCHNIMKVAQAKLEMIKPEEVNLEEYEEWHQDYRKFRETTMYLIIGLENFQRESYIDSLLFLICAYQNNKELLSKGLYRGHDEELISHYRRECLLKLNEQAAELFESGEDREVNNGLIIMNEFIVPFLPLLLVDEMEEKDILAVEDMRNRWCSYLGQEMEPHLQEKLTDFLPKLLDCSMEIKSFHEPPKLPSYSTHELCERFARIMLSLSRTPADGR
Outline: as §1

USP28 = molecular target: T4, USP28 (UniProt Q96RU2)
T4 sequence (whole entry): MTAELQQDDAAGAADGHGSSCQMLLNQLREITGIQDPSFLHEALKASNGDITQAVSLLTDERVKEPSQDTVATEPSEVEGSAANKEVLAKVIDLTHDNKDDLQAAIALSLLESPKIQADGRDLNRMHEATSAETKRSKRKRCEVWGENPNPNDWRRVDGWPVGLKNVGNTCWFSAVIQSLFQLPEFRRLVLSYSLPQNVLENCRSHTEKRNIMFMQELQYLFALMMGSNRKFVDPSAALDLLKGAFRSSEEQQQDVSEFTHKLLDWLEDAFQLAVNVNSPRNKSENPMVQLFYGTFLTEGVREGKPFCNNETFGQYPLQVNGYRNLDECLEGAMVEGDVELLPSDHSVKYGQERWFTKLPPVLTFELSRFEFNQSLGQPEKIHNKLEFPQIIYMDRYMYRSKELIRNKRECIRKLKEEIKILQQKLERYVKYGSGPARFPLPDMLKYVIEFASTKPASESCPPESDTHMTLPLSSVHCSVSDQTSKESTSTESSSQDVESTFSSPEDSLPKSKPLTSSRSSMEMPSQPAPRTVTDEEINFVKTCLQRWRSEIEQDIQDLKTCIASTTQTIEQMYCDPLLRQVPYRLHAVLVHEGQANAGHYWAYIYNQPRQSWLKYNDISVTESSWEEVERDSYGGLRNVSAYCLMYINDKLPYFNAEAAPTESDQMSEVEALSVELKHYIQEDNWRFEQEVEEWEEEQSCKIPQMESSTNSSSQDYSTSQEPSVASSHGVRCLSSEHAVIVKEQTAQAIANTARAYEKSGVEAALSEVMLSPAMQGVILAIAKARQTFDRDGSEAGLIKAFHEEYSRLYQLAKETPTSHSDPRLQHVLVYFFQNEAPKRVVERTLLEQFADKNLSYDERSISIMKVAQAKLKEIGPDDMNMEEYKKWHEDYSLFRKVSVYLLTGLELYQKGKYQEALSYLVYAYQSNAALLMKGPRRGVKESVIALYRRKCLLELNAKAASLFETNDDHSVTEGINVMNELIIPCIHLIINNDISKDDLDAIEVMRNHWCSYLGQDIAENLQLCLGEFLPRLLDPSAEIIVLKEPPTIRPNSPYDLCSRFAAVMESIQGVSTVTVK
Outline: as §1

Measured: log2 ratio of Biotin-Ahx-Ub-VS probe labelling

Chain of USP24 (Q9UPU5 whole entry): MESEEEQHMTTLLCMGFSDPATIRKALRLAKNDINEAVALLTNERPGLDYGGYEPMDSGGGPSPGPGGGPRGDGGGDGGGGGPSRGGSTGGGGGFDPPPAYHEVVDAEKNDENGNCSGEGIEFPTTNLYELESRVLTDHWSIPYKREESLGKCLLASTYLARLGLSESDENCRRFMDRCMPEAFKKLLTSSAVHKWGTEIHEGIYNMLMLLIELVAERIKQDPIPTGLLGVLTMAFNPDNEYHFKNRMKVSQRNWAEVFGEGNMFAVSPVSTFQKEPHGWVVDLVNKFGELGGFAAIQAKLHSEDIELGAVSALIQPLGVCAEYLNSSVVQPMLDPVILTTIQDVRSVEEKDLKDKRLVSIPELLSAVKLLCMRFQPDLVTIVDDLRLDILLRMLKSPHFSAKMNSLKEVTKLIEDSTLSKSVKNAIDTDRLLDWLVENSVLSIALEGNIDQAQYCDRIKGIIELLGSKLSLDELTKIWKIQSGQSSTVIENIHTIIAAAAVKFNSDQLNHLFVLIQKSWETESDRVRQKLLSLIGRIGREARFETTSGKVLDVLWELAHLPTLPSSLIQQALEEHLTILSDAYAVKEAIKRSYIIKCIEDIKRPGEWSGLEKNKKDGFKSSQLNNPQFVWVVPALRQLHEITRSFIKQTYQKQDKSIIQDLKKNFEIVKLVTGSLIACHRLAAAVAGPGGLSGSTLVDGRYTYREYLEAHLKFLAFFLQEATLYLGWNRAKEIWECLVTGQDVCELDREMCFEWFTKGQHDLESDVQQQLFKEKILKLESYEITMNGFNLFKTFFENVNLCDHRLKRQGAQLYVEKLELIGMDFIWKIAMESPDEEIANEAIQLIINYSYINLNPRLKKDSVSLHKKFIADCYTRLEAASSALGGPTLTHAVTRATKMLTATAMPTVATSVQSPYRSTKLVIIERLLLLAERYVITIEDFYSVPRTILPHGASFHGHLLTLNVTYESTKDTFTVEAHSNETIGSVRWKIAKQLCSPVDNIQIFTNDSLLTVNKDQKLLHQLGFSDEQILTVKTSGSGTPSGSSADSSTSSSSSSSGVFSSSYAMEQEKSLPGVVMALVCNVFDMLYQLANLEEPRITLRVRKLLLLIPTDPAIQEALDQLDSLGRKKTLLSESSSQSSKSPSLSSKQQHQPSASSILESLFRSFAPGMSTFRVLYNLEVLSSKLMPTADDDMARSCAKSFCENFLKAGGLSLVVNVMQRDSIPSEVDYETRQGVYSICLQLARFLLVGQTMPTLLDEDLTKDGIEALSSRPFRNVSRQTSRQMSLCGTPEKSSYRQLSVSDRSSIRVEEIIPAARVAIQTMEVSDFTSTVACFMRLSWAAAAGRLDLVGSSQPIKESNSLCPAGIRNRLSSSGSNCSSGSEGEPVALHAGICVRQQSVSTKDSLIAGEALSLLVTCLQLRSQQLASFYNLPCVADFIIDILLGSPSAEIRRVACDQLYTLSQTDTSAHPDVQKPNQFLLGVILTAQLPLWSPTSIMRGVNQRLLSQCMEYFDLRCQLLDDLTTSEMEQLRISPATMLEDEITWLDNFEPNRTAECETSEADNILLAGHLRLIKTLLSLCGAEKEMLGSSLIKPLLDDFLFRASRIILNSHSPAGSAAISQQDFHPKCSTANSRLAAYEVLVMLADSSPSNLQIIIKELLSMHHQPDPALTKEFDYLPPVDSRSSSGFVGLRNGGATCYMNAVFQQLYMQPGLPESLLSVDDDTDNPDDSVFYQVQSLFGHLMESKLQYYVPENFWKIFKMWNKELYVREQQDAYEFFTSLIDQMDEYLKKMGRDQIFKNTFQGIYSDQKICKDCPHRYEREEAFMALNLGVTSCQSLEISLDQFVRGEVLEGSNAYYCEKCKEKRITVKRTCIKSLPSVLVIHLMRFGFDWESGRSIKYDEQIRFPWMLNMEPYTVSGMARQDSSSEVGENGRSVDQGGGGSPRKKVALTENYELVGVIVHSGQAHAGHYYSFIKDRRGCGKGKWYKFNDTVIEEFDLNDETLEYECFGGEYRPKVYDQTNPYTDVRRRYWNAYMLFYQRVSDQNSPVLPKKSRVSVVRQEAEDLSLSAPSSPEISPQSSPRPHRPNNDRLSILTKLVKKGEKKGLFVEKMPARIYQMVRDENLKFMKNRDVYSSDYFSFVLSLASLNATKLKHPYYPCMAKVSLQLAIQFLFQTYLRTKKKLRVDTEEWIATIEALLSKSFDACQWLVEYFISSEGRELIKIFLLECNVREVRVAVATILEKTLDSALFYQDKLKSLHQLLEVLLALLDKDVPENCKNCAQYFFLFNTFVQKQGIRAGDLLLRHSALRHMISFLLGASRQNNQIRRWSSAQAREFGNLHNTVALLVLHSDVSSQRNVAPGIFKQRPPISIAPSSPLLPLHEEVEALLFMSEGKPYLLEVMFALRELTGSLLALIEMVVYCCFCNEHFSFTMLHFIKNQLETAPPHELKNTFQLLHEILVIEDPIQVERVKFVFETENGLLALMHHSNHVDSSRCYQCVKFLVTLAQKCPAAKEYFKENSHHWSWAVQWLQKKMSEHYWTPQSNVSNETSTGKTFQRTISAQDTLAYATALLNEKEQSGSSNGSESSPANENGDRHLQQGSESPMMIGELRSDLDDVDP

Cl.O=C(CCl)NCc1ccnc(Oc2ccccc2F)c1
inactive: USP19 -0.111 | USP22 -0.353 | USP24 -0.349 | USP25 -0.678 | USP28 -0.558
